According to PubChem BioAssay (NCI):
The panel holds about 79,000 compounds, 15% with a hit somewhere; the sample as a whole holds those more often. Values without a mark were called inactive. The source made the active and inactive calls. Cut-off read from the data, not from the text of the source: active = growth inhibition above about 70%; inactive = the rest.

Columns and labels:
[1] = NCI Yeast Anticancer Drug Screen. Data for the rad50 strain (AID 155);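 note: 0% = growth of vehicle-only cultures of the same strain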; conditions: S. cerevisiae rad50 strain growth inhibition; at 50.0 µM; active compounds read high
Outline: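 A DNA repair-deficient yeast mutant serves as the test organism; compound-induced growth inhibition is calculated against vehicle-treated cells.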

[2] = NCI Yeast Anticancer Drug Screen. Data for the mec2-1 strain (AID 157); conditions: S. cerevisiae mec2-1 strain, at 50.0 µM, active compounds read high
Outline: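 Mutant yeast (mec2-1) grown with compound; growth inhibition relative to vehicle control reported.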

[3] = NCI Yeast Anticancer Drug Screen. Data for the sgs1 mgt1 strain (AID 161);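 note: 0% = growth of cultures given vehicle only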; conditions: S. cerevisiae sgs1 mgt1 strain, at 50.0 µM, active compounds read high
Outline: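 Yeast cells carrying a defined DNA-repair defect were exposed to test compounds. Growth inhibition was measured relative to vehicle-treated controls.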

[4] = NCI Yeast Anticancer Drug Screen. Data for the cln2 rad14 strain (AID 165);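 note: 0% = growth equal to vehicle treated cultures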; conditions: S. cerevisiae cln2 rad14 strain, at 50.0 µM, active compounds read high
Outline: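 Readout is yeast growth inhibition versus vehicle-treated controls, using a strain with cln2 and rad14 alterations exposed to compound.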

[5] = NCI Yeast Anticancer Drug Screen. Data for the bub3 strain (AID 167); conditions: S. cerevisiae bub3 mutant strain, at 50.0 µM, active compounds read high
Outline: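 Inhibition values come from growth of compound-treated mutant yeast normalised to vehicle-treated controls.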

[6] = NCI Yeast Anticancer Drug Screen. Data for the mlh1 rad18 strain (AID 175); conditions: S. cerevisiae mlh1 rad18 strain growth inhibition; at 50.0 µM; active compounds read high
Outline: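 Genetically defined yeast (DNA repair-deficient) exposed to compounds; growth inhibition determined relative to vehicle.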

Structure (SMILES) | growth inhibition [1] | growth inhibition [2] | growth inhibition [3] | growth inhibition [4] | growth inhibition [5] | growth inhibition [6]
CCP(c1ccccc1)c1ccccc1 | -0.4% | 12.4% | 13.1% | 0.95% | -40.8% | -12%
ClCCCCBr | 17.6% | -14.2% | 20.4% | 13.5% | 2.4% | 18.8%
CC1=C(C)C(=O)O[C@@H]([C@](C)(O)[C@]2(O)CC[C@@]3(O)[C@@H]4C[C@H]5O[C@]56[C@@H](O)C=CC(=O)[C@]6(C)[C@H]4CC[C@]23C)C1 | 14.9% | 24.9% | 10.7% | 13.4% | 20.1% | 12.8%
CC(=O)OC[C@]12CCC(C)=C[C@H]1O[C@@H]1[C@H](O)[C@@H](OC(C)=O)[C@@]2(C)[C@@]12CO2 | -9.2% | -26.6% | 14.9% | -3.45% | -1.3% | -6.7%
CCCCCCCCSP(SCCCCCCCC)SCCCCCCCC | -11.8% | -0.1% | -25.3% | 2.7% | 1.25% | 0.9%
Clc1ccc([C@H]2N[C@@H]2c2ccccn2)cc1 | 11.2% | 16.1% | 13.7% | -8.45% | 9.15% | -5.55%
CN(C)Cc1c[nH]c2ccc(F)cc12 | -27% | -13.8% | -15.2% | 5.65% | -11.8% | -16.9%
COc1cc(/C=C2\C(O)C3CCN2CC3)cc(OC)c1OC (stereo unspecified) | -9.25% | -2.15% | -5.6% | -8.65% | 9.1% | -6.8%
CC1CS1 (stereo unspecified) | -5.7% | 4.8% | -10.1% | 2.9% | 12.2% | -11.1%
CC1=C2C(=O)C(C)(C)C=C2C(=O)[C@](C)(O)C12CC2 | 66.4% | 47.1% | 68% | 55.2% | -5.95% | 5.4%
O=C1C(Br)=C(N2CC2)C(=O)C(Br)=C1N1CC1 | 96% (active) | 88% (active) | 90.5% (active) | 79.2% (active) | 39% | 97% (active)
Cc1cc(=O)oc2cc(OC(=O)N(C)C)c(Cl)cc12 | -0.5% | -11.3% | 17.4% | 24.4% | 18.2% | 10.3%
C=CC(=O)OC(C)C | 21.6% | 11.2% | 2.35% | -1.7% | 33.8% | 15.8%
CCNC1CCCCC1 | 26.3% | -5.45% | -14.2% | 29.1% | -19.1% | 20.1%
CCCCOCCOP(=O)(OCCOCCCC)OCCOCCCC | 7.85% | -15.2% | 2% | -14.8% | -39% | -28.4%
CC1NC1(c1ccccc1)n1ccnc1 (stereo unspecified) | 13.4% | -18.1% | 5.8% | -14.5% | 11.4% | 3.4%
NC(Cc1cccc(NP(=S)(NCCO)N2CC2)c1)C(=O)O (stereo unspecified) | -4.95% | 15.1% | 12.8% | -10.9% | 13.1% | 4.35%
C=C1C(=O)OC2CC3(C)OC3C3OC3C3=CC(OC3=O)C12 (stereo unspecified) | 18.9% | 34.7% | 57.1% | 29.6% | 41.4% | 38.1%

Structure (SMILES) | growth inhibition [1] | growth inhibition [2] | growth inhibition [3] | growth inhibition [4] | growth inhibition [5] | growth inhibition [6]
CCC1(CCC(C)C)C(=O)NC(=O)N(C)C1=O (stereo unspecified) | -6.05% | -1.2% | -1.75% | -19.4% | -11.3% | -4.05%
CC1(C)N=C(N)N=C(N)N1c1ccc(OCCOc2ccc(S(=O)(=O)F)cc2)cc1 | -11.1% | -14.4% | -2.05% | -59.4% | -10.7% | -18.4%
O=Cc1ccccc1.[C-]#[O+].[C-]#[O+].[C-]#[O+].[Cr] | 7.35% | -34.2% | 1.8% | -19.1% | 11.1% | 15.8%
CCCCCC(=O)c1c(O)cc2c(c1O)C(=O)c1c(O)cc(O)cc1C2=O | 10.2% | 2.25% | 6.1% | 10.3% | 8.35% | -5.7%
Cc1cc2oc(=O)c3c(c2c(O)c1CN1CCOCC1)CCCC3 | 34.1% | 14.4% | 16.5% | 15.6% | 18.1% | 15.8%
CC1CC(O)C(=O)C(O[C@@H]2C[C@@H]3CC[C@@H]4[C@H](CC[C@]5(C)C(C6=CC(=O)OC6)CC[C@]45O)[C@@]3(C=O)C[C@H]2O)O1 (stereo partly specified) | 7.95% | 8.5% | -8.1% | -2.6% | -12.8% | -42.9%
O=c1oc2cc(O)ccc2c(O)c1C(c1ccc2ccccc2c1)c1c(O)c2ccc(O)cc2oc1=O | 8.65% | 31.2% | 36.7% | 35.8% | 17.2% | -17.4%
CCOP(=O)(CC(N)=O)OCC | -4.9% | 9.8% | 3.5% | 0.1% | 13.8% | -11.8%
CC(=O)c1ccccc1N=Nc1ccc(N(CCCl)CCCl)cc1C | 13.5% | 19.7% | 12.9% | 0.95% | 20.5% | 31.4%
COc1ccc(N2CC=C(c3ccccc3)OP2(=O)N(CCCl)CCCl)cc1 (stereo unspecified) | -49.8% | -4.5% | -3.45% | 9.75% | 6.4% | -3.2%
Cc1ncc(C)[n+]2c(C)csc12 | 5% | -7.95% | -5.05% | -0.4% | -0.9% | -23.4%
C#CCn1c(I)cc2c(c1=O)COC(=O)[C@]2(O)CC | 0.95% | -3.3% | 19.6% | -5.4% | 6.35% | -31.8%
CCOP(=O)(OCC)/C(C#N)=C/c1ccco1 | -2.55% | -25.4% | -9.65% | 21.8% | -16.5% | -21.8%
CC(=O)CCC(=O)O | -7.05% | 0.55% | -39.2% | 16.1% | -7.25% | -19.9%
O=S(=O)(C(Cl)Cl)C(Cl)(Cl)S(=O)(=O)C(Cl)Cl | -11.4% | -53% | 5.8% | -40.2% | 5.1% | 13.1%
c1c2c(cc3c1OCO3)-c1cc3ccc4c(c3c[n+]1CC2)OCO4 | 9.2% | -9.1% | 0.35% | 4.9% | -48.5% | -52.5%
CC(CCl)N1CCCCCC1 (stereo unspecified) | -14.3% | -16.8% | 8% | -20.8% | 5.3% | -6.8%
c1cc2c(cc1[C@@H]1OC[C@@H]3[C@H]1CO[C@H]3c1ccc3c(c1)OCO3)OCO2 | 14.1% | 12.8% | 47.2% | 12.2% | 65.5% | 6.15%
